Common to all, as to assay: protein-binding microarray (PBM); PBM: ~300 nM protein, 6 mM HEPES pH 7.8, 80 mM KCl, 0.5 mM EDTA, 0.5 mM EGTA, 6% glycerol, 35 ng/ul poly-dIdC, 1% milk, 1 h, room temperature; Ap Aiptasia and Nv Nematostella (sea anemones) / Co Capsaspora / Aq Amphimedon (sponge) / Dm Drosophila / Hu human; RHD is the Rel homology domain; high values mean tight binding
What all share (details): dsDNA, one strand shown

The target of one test is T1, GST-Ap-NF-kB RHD (Exaiptasia pallida (Aiptasia), UniProt A0A913YAJ5 2-422).
T1 sequence: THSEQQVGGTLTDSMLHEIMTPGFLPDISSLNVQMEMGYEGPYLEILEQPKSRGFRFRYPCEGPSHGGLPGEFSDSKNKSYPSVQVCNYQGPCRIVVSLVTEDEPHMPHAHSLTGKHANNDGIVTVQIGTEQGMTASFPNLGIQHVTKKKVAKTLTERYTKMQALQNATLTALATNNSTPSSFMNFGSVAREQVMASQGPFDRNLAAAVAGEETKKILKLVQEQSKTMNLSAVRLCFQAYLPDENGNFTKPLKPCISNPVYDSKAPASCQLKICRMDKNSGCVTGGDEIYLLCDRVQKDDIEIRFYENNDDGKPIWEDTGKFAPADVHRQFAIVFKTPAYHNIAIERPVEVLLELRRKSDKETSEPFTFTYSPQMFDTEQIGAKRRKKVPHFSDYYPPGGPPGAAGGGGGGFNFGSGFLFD

Test [1] concerns the target T2, GST-Nv-NF-kB (Cys allele) (Nematostella vectensis, UniProt E5G601 2-411).
T2 sequence: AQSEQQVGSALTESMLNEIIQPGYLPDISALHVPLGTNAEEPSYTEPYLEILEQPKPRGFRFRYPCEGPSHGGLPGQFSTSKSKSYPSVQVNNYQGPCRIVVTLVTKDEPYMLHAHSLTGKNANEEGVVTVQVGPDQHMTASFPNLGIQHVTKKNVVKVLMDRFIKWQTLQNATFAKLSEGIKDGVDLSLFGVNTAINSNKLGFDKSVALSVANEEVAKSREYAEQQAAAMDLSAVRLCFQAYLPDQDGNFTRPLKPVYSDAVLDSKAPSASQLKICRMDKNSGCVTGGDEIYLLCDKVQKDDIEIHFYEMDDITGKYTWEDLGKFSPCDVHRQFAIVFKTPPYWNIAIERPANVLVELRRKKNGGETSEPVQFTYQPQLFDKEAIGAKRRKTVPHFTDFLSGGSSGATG

In test [2] the target is T3, GST-Nv-NF-kB (Ser allele) (Nematostella vectensis, UniProt A7UNT2 2-411).
T3 sequence: T2 sequence with Q21R, C66S, S207N, E215Q, V217A, E225K, A268E, D399E

Another test concerns the target T4, GST-Co-NF-kB (Capsaspora owczarzaki, UniProt F1ARL5 200-546).
T4 sequence: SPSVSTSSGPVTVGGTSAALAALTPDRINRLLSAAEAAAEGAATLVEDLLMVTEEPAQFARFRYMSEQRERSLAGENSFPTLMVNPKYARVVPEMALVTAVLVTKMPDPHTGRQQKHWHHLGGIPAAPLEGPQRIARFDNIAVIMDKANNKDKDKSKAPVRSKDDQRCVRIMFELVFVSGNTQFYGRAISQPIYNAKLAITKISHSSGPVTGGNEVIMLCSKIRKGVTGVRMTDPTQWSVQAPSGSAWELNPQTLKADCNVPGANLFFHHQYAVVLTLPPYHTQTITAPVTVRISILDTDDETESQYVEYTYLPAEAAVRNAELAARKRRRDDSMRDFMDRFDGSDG

The target in another test is T5, GST-Dm-Relish (Drosophila melanogaster, UniProt Q94527 99-473).
T5 sequence: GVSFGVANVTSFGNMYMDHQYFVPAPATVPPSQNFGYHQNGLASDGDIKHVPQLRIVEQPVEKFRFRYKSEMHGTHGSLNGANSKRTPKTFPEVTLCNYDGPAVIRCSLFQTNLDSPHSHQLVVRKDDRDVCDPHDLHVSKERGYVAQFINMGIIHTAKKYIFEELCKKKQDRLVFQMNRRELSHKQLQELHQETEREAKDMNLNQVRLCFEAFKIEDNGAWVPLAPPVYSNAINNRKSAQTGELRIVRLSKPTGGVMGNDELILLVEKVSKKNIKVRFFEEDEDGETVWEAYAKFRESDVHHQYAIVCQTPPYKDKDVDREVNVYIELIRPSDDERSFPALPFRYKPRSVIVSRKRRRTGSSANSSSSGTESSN

The target of another test is T6, GST-Aq-NF-kB (Amphimedon queenslandica, UniProt A9Y5G7 2-389).
T6 sequence: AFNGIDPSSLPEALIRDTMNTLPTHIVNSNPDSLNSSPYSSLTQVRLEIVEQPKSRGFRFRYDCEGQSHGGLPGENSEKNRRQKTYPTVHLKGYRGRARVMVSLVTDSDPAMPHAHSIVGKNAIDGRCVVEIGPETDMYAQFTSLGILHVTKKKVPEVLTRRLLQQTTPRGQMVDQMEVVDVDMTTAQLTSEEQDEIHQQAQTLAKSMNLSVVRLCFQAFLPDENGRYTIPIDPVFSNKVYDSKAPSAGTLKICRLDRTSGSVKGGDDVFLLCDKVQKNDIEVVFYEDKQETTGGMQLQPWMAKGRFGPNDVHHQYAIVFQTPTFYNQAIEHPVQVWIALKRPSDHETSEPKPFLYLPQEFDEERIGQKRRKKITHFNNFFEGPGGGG

Another test concerns the target GST-Hu-p50 (Homo sapiens, UniProt P19838 7-356).

Numbering of substitutions follows the chain as printed.

Chain of GST-Hu-p50 (P19838 7-356): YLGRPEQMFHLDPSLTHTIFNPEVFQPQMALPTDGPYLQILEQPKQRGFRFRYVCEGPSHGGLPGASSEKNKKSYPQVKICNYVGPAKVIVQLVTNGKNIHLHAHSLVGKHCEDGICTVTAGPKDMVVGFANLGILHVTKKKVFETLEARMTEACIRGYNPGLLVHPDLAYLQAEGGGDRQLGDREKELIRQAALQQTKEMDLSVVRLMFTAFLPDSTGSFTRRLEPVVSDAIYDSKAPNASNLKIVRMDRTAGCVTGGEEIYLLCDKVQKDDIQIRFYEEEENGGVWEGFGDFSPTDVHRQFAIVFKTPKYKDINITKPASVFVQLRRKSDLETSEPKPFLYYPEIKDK

For “CCGATTAACATCAGTATTTCCCATGATGTTAATCGGGTCTTGATTCGCTTGACGCTGCTG”, the binding signal with GST-Ap-NF-kB RHD is 3.01 z-score; in test [1], 3.64 z-score; in test [2], 3.53 z-score; with GST-Co-NF-kB, 3.66 z-score; with GST-Dm-Relish, 5.01 z-score; with GST-Aq-NF-kB, 3.73 z-score. Also, in the test with GST-Hu-p50, the binding signal was 2.64 z-score.

Turning to “CCGATTAACATCAAATTACCCCCTGATGTTAATCGGGTCTTGATTCGCTTGACGCTGCTG”, the binding signal in the test with GST-Ap-NF-kB RHD is 6.8 z-score; in test [1] it was 5.57 z-score; in test [2], 6.77 z-score; with GST-Co-NF-kB, 8.18 z-score; in the test with GST-Dm-Relish, 4.33 z-score; in the test with GST-Aq-NF-kB, 5.57 z-score. In addition, the binding signal with GST-Hu-p50 was 5.08 z-score.

Consider “CCGATTAACATCAGGAATGCCCCTGATGTTAATCGGGTCTTGATTCGCTTGACGCTGCTG”, for which the binding signal with GST-Ap-NF-kB RHD came out at 5.19 z-score; in test [1], 6.58 z-score; in test [2], 3.31 z-score; with GST-Co-NF-kB it was 1.64 z-score; with GST-Dm-Relish, 5.92 z-score; with GST-Aq-NF-kB it was 7.72 z-score. This sequence came in with a binding signal with GST-Hu-p50 of 5.39 z-score.

For “CCGATTAACATCAAGGGGGAAAATGATGTTAATCGGGTCTTGATTCGCTTGACGCTGCTG”, the binding signal is 6.85 z-score in the test with GST-Ap-NF-kB RHD; 6.58 z-score in test [1]; 10.6 z-score in test [2]; 9.03 z-score in the test with GST-Co-NF-kB; 4.2 z-score with GST-Dm-Relish; 6.14 z-score in the test with GST-Aq-NF-kB. Moreover, the binding signal with GST-Hu-p50 stood at 7.34 z-score.

Regarding “CCGATTAACATCAGGGGAATGTATGATGTTAATCGGGTCTTGATTCGCTTGACGCTGCTG”, the binding signal with GST-Ap-NF-kB RHD is 6.02 z-score; in test [1] it was 7.74 z-score; in test [2], 8.56 z-score; in the test with GST-Co-NF-kB, 6.26 z-score; in the test with GST-Dm-Relish, 2.96 z-score; in the test with GST-Aq-NF-kB it was 5.58 z-score. The sequence also registered a binding signal in the test with GST-Hu-p50 of 5.69 z-score.

With “CCGATTAACATCAGGGAATTTCATGATGTTAATCGGGTCTTGATTCGCTTGACGCTGCTG”, the binding signal was determined as 5 z-score with GST-Ap-NF-kB RHD; 7.17 z-score in test [1]; 7.08 z-score in test [2]; 3.61 z-score with GST-Co-NF-kB; 4.49 z-score with GST-Dm-Relish; 5.84 z-score with GST-Aq-NF-kB. The sequence further gave a binding signal in the test with GST-Hu-p50 of 5.25 z-score.

For “CCGATTAACATCAGCAATTTCCCTGATGTTAATCGGGTCTTGATTCGCTTGACGCTGCTG”, the binding signal is 3.13 z-score with GST-Ap-NF-kB RHD; 4.55 z-score in test [1]; 5.81 z-score in test [2]; 3.47 z-score with GST-Co-NF-kB; 1.78 z-score in the test with GST-Dm-Relish; 3.79 z-score with GST-Aq-NF-kB. In addition, the binding signal with GST-Hu-p50 was determined as 3.52 z-score.

In the case of “CCGATTAACATCAAGGGGAAATCTGATGTTAATCGGGTCTTGATTCGCTTGACGCTGCTG”, the binding signal with GST-Ap-NF-kB RHD was 8.38 z-score; in test [1], 9.53 z-score; in test [2] it was 12.2 z-score; with GST-Co-NF-kB, 7.59 z-score; with GST-Dm-Relish it was 6.04 z-score; with GST-Aq-NF-kB, 6.89 z-score. The sequence also gave a binding signal with GST-Hu-p50 of 7.08 z-score.

As to “CCGATTAACATCAATAAATCCCCTGATGTTAATCGGGTCTTGATTCGCTTGACGCTGCTG”, the binding signal with GST-Ap-NF-kB RHD came out at 7.78 z-score; in test [1], 9.33 z-score; in test [2], 11.6 z-score; with GST-Co-NF-kB, 4.45 z-score; with GST-Dm-Relish, 9.26 z-score; with GST-Aq-NF-kB, 6.63 z-score. Besides, the binding signal in the test with GST-Hu-p50 was 7.71 z-score.

In the case of “CCGATTAACATCAAATTCCCGGGTGATGTTAATCGGGTCTTGATTCGCTTGACGCTGCTG”, the binding signal with GST-Ap-NF-kB RHD was 3.33 z-score; in test [1], 3.9 z-score; in test [2], 3.88 z-score; in the test with GST-Co-NF-kB, 4.43 z-score; with GST-Dm-Relish, 3.94 z-score; in the test with GST-Aq-NF-kB, 3.13 z-score. The same sequence returned a binding signal with GST-Hu-p50 of 3.85 z-score.

For “CCGATTAACATCAGAGATTTCCCTGATGTTAATCGGGTCTTGATTCGCTTGACGCTGCTG”, the binding signal amounted to 3.94 z-score with GST-Ap-NF-kB RHD; 5.69 z-score in test [1]; 6.13 z-score in test [2]; 3.92 z-score with GST-Co-NF-kB; 2.1 z-score with GST-Dm-Relish; 5.48 z-score with GST-Aq-NF-kB. In the test with GST-Hu-p50, this sequence returned a binding signal of 4.51 z-score.

Consider “CCGATTAACATCAGGAAACCCCCTGATGTTAATCGGGTCTTGATTCGCTTGACGCTGCTG”, for which the binding signal with GST-Ap-NF-kB RHD was found to be 11.2 z-score; in test [1], 10.1 z-score; in test [2] it was 9.07 z-score; with GST-Co-NF-kB it was 3.13 z-score; with GST-Dm-Relish, 10.1 z-score; with GST-Aq-NF-kB, 10.5 z-score. For the same sequence, in the test with GST-Hu-p50, the binding signal amounted to 8.19 z-score.

The values above are taken from publication PMC5700166.
